# Assay results reported in PubChem BioAssay AID770 (SRMLSC, 2007).
# Among all 3,300 compounds or so, fewer than 10 were called active.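 The calls were made as follows: active = growth inhibition above 90% in viable cell count at a single dose; inactive = growth inhibition below 90%.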 Not all results are given here.
# Test: HT29 colon tumor cell growth inhibition, primary screen, imaging, high content imaging, 24 h, CellTiter-Glo (AID 770);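 as to condensed nuclei: share of cells whose nuclear area falls below control median minus 1.5 SD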
# Conditions: HT29 cell number by imaging, at 10 µM, stronger effect = higher value; for condensed nuclei: measured here: percent cells with condensed nuclei
# [1] = measured here: ATP CellTiter-Glo viability
Structure (SMILES),growth inhibition,growth inhibition [1] [%],condensed nuclei [%]
CSC1=C(C#N)C(c2ccc(C)s2)CC(=O)N1 (stereo not given),22.7% (inactive),4.49,3.3
N#CCSc1nc2c(cc1C#N)CCCCCC2,27.6% (inactive),16.5,3.85
Cc1ccc(-c2nnc(OCCN3CCOCC3)c3ccccc23)cc1,30.1% (inactive),10.1,3.64
COC(=O)CSc1nnc(C)c(=O)[nH]1,-50.8% (inactive),-8.35,0.97
CC1(C)CC(=O)C2=C(C1)N(Cc1ccco1)C(=O)C2(O)C(F)(F)F (stereo not given),11% (inactive),-21.1,2.44
COc1ccc(C2C(C(C)=O)=C(O)C(=O)N2c2nccs2)cc1OC (stereo not given),6.29% (inactive),-2.95,3.31
COc1ccc(OC)c(C2/C(=C(\O)c3ccc(OC)c(Cl)c3)C(=O)C(=O)N2CCN(C)C)c1 (stereo not given),-11.2% (inactive),-7.25,3.18
CC(C)Cc1nc(N2CCN(C(=O)Cc3ccccc3)CC2)c(C#N)c2c1COC(C)(C)C2,-45.4% (inactive),-6.01,0.93
C=CCc1c(C)nc(SCCC)[nH]c1=O,-39.5% (inactive),9.14,4.83
COc1ccc(C=NCCC2(O)CC(C)N(C)CC2C)cc1 (stereo not given),22.1% (inactive),-0.31,3.27
COC(=O)c1cc(Br)c(=O)n(Cc2cccnc2)c1,6.29% (inactive),-14.1,1.99
Oc1oc(-c2ccccc2)nc1C=NCc1ccncc1,2.2% (inactive),-2.06,3.2
CC(C)CC(C(=O)O)C(C)CC(=O)Nc1ccn(-c2ccccc2)n1 (stereo not given),23.8% (inactive),-0.54,6.12
COc1ccc2c(c1OC)C(=O)N1c3ccccc3SC21 (stereo not given),-18.9% (inactive),-15.6,2.15
COc1ccccc1NC(=O)c1c(C)cc(=O)oc1C,2.52% (inactive),-2.65,1.89
CC1(C)Cc2c(c(N3CCOCC3)nc3sc(C#N)c(N)c23)CS1,16.1% (inactive),12.8,14
N#CC1=C(SCC(=O)c2ccc(Cl)cc2)NC2=C(C(=O)CCC2)C1c1ccco1 (stereo not given),64.2% (inactive),40,20.2
COC(=O)C(NC(C)=O)(Nc1ccccc1)C(=O)OC,-24.8% (inactive),-9.05,3.37
Cc1c(C)c2cc(Cl)c(O)c(CN3CCCC(C)C3)c2oc1=O (stereo not given),25.4% (inactive),-6.25,3.35
CC1(C)CC(=O)C2=C(C1)N(Cc1ccco1)C(=O)C2(NC(=O)c1cccnc1)C(F)(F)F (stereo not given),18.6% (inactive),-14.4,1.91
Cc1c(/C(O)=C2\C(=O)C(=O)N(CCN(C)C)C2c2cccnc2)cnn1-c1ccccc1 (stereo not given),65.4% (inactive),24.8,7.5
Cn1c(=O)c2c(nc(Br)n2CCSc2ncccn2)n(C)c1=O,17.9% (inactive),6.9,1.48
OCCN1CCN(CCCN2c3ccccc3Sc3ccc(Cl)cc32)CC1,95.8% (active),77.7,11.7
Cn1ncc2nc[nH]c(=O)c21,27.4% (inactive),0.04,2.08
Cc1cc(=O)oc(C)c1C(=O)Nc1cccc2nonc12,38% (inactive),7.72,3.32

Structure (SMILES),growth inhibition,growth inhibition [1] [%],condensed nuclei [%]
CCOC(=O)N1CCN(c2ncnc3c2cnn3-c2ccc(OC)cc2)CC1,17% (inactive),5.78,3.96
CCN(CC)c1ccc2cc(-c3nnc(-c4ccncc4)o3)c(=O)oc2c1,100% (active),-9.78,2.72
COc1cccc(NC(=O)c2cc(C(=O)Nc3cccc(OC)c3)n(C)n2)c1,-5.68% (inactive),22.7,6.71
C=C(C)CSC1=C(C#N)C(c2ccsc2)CC(=O)N1 (stereo not given),-9.27% (inactive),-4.29,1.96
Cc1ccc(S(=O)(=O)NC(=O)Nc2ncc3c(n2)CC(c2ccco2)CC3=O)cc1 (stereo not given),-27% (inactive),0.34,2.73
CCCOc1ccc(/C(O)=C2/C(=O)C(=O)N(CCN(C)C)C2c2ccncc2)cc1 (stereo not given),-14% (inactive),-1.78,5.23
COc1ccc(S(=O)(=O)N2CCC(N3CCCCC3)CC2)cc1,-21.4% (inactive),3.08,2.89
CSc1nc(N2CCCC2)c2c(c1C#N)CC(C)(C)OC2,-22.4% (inactive),-13.8,2.73
COc1cccc(C2/C(=C(\O)c3ccc4c(c3)OCCO4)C(=O)C(=O)N2CCN(C)C)c1 (stereo not given),2.52% (inactive),-0.26,1.83
CN(CCOC(=O)c1cccc(Br)c1)C(C)(C)C,6.82% (inactive),3.02,2.48
CCOc1cc(C2Nc3ccccc3C(=O)N2c2ccccc2OC)ccc1O (stereo not given),1.14% (inactive),-2.4,1.12
COc1ccc(-c2onc(C)c2-c2ccccc2)c(O)c1,25.2% (inactive),-2.05,4.31
CC1(C)Cc2c(sc3c4nnnn4c4nnnn4c23)CO1,6.59% (inactive),-3.55,2.72
Cc1ccc(Oc2nc3c(c(=O)n(Cc4ccccc4F)c(=O)n3C)n2C)cc1,1.1% (inactive),5.27,1.09
COC(=O)COn1c(SCC(=O)OC)nc2ccccc2c1=O,39.9% (inactive),-6.12,2.06
COCCOC(=O)C1=C(C)OC(N)=C(C#N)C1c1ccco1 (stereo not given),13.2% (inactive),1.7,3.33
COc1ccc(C2CC(=O)C(C=NCCN3CCOCC3)=C(O)C2)cc1 (stereo not given),30% (inactive),-14.6,0.91
CC1(C)Cc2c(sc3c2C2=NCCN2C=N3)CS1,8.06% (inactive),0.86,5.47
Cc1nc2c(c(=O)n1CC1CCCO1)c1nc3ccccc3nc1n2CC(C)C (stereo not given),47.8% (inactive),4.29,7.73
CN1CCN(CCCN2c3ccccc3Sc3ccc(Cl)cc32)CC1,-25.4% (inactive),-28.5,2.59
CCCCCCOc1ccc(C(=O)n2cnc(N)n2)cc1,-1.14% (inactive),-15.8,1.48
CN1C2C=C3C(C#N)=C(N)C(C#N)(C#N)[C@@H](c4cccs4)C3C1CC2 (stereo not given in full),-11.2% (inactive),-11.8,3.15
Cc1cc(C)n(-c2ncnc3sc(C)c(C)c23)n1,-10.3% (inactive),2.85,1.35
CC(=Nc1ccc(C)c(C)c1)C1=C(O)CCC1=O,6.59% (inactive),-5.94,3.62
O=C1OC(Nc2ccc(Br)cn2)c2ccccc21 (stereo not given),-21.1% (inactive),2.61,3.37
